# Compound activity (PubChem BioAssay)
# In the library only some 3.8% were active in any assay of this set; here they are far more common.
# pPAFAH inh – pPAFAH (human) enzyme inhibition; inhibition, % at 3.39 µM; AID 463082; recombinant pPAFAH, FP-rhodamine probe fluorescence polarization; 330,000 compounds, 1.5% hits; Q13093;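 active = inhibition above the mean inhibition across the screen plus 3 SD, cut at about 25% in these data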;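 note: inhibitors block binding of the rhodamine activity-based probe so polarization drops; 0% = enzyme with DMSO and 100% = wells lacking pPAFAH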
# PAFAH2 FP inh – inhibitors of human PAFAH2; AID 492956; 340,000 compounds, 0.99% hits; recombinant PAFAH2, FP-rhodamine activity probe, fluorescence polarization; inhibition, % at 3.39 µM; Q99487;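 active = inhibition above the mean over all tested compounds plus 3 SD, cut at about 30% in these data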;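 note: inhibitors block probe labeling of enzyme so polarization drops; 0% = enzyme with DMSO and 100% = wells lacking PAFAH2 protein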
# PAFAH1B3 FP inh – inhibitors of human PAFAH1B3. Q15102. recombinant PAFAH1B3, FP-rhodamine probe, fluorescence polarization. inhibition, % at 3.39 µM. 340,000 compounds, 0.28% hits. AID 492972;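 active = inhibition above the screen-wide average of all tested compounds plus 3 SD, cut at about 25% in these data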;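 note: 0% = enzyme with DMSO only and 100% = wells lacking PAFAH1B3 protein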
# Pemphigus Ab inh – inhibitors of pemphigus antibody binding to human desmoglein-3 | P32926 | DSG3-coupled beads, scFv-anti-DSG3-GFP binding, flow cytometry; hits give low values | binding (percent of control), % at 10 µM | 310,000 compounds, 0.48% hits;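 active = binding more than 3 SD below its plate's average and above zero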;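 note: hits lower antibody fragment binding to DSG3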
# Target sequence (P32926 whole entry, looked up, the tested form may be a part): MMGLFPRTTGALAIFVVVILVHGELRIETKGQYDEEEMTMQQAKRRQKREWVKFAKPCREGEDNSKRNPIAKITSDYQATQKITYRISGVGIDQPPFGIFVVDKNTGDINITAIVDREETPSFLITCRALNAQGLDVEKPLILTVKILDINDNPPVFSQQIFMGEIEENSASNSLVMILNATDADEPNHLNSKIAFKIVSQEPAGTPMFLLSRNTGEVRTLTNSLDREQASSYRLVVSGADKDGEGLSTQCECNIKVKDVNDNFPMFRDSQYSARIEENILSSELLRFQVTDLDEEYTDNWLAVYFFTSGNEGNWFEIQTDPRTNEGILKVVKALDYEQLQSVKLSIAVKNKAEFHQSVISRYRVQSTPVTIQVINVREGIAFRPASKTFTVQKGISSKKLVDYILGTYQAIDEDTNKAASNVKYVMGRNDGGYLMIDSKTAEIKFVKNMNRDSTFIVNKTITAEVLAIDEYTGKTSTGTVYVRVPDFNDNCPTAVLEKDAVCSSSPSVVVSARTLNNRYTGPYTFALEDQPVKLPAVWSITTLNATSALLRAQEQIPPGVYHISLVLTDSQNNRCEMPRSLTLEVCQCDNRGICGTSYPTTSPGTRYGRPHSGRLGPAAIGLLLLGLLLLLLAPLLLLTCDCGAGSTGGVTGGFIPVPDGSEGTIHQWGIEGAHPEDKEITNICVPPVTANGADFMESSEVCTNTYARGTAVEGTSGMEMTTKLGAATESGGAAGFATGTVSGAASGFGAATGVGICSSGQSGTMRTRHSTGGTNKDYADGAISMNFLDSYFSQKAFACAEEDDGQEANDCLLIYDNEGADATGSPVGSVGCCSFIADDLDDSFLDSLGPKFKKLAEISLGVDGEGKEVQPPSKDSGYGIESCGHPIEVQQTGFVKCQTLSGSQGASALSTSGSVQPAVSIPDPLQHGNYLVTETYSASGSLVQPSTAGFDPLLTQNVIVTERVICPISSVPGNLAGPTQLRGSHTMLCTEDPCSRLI
# PAFAH1B2 FP inh – PAFAH1B2 (human) inhibition | P68402 | recombinant PAFAH1B2, FP-rhodamine activity probe, fluorescence polarization | inhibition, % at 3.39 µM | 340,000 compounds, 1.2% hits | AID 492953;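 active = inhibition above the mean of all tested compounds plus 3 SD, cut at about 24% in these data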;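 note: 0% = enzyme with DMSO and 100% = wells lacking PAFAH1B2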
# PfM18AAP inh – PfM18AAP enzyme inhibition. AID 1822. recombinant PfM18AAP, H-Glu-NHMec fluorogenic cleavage. inhibition, % at 7.35 µM. 290,000 compounds, 1.2% hits;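 active = inhibition above the campaign mean inhibition over all tested compounds plus 3 SD, cut at about 28% in these data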;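 note: 0% = plate median of test compound wells and 100% = 2 mM ZnCl2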
# * = called active by the depositor; nt = no result shown.
SMILES,pPAFAH inh,PAFAH2 FP inh,PAFAH1B3 FP inh,Pemphigus Ab inh,PAFAH1B2 FP inh,PfM18AAP inh
O=C(CN1CCC(NC(=O)Cc2ccccc2)CC1)Nc1ccccc1Br,0,9,3,105,4,0
CC(C)n1c(=S)[nH]c2scc(-c3cccs3)c2c1=O,33*,11,1,89,-3,7
Cc1ccc(CNC(=O)C2CCC(=O)N(Cc3cccc(F)c3)C2)s1 (centres undefined),nt,nt,nt,99,nt,nt
COc1ccc(/C=N/NC(=O)c2ccc(CSc3nc(C)cc(C)n3)cc2)cc1O,16,-13,3,101,1,2
N#CCC(=O)c1sccc1-n1cccc1,34*,3,6,100,11,6
CC(=O)N1c2ccccc2C2(O)N=C(C)SC12 (centres undefined),2,-4,-1,108,4,42*
CCc1ccc(C(=O)OCC(=O)N(CCOC)c2c(N)n(Cc3ccccc3)c(=O)[nH]c2=O)cc1,3,0,12,100,3,nt
COc1cc(/C=C(\C#N)c2nc3ccccc3s2)cc([N+](=O)[O-])c1O,nt,55*,42*,75,29*,9
O=C(Nc1cccn(Cc2c(F)cccc2Cl)c1=O)NC1CCCCC1,7,0,5,97,9,28*
COc1ccc(-n2cc(-c3ccc(Cl)cc3)[nH]c2=S)cc1,6,1,6,95,6,-1
COc1ccccc1NS(=O)(=O)c1cc(C(=O)NCC(c2ccc(F)cc2)N2CCOCC2)ccc1C (centres undefined),2,-2,-2,105,2,nt
COC(=O)c1ccc(CNC(=O)COC(=O)/C=C/c2cc(OC)c(OC)c(OC)c2)cc1,-6,2,16,61*,4,nt
CN(C)c1ccc(O)c2c1CC1CC3[C@@H](N(C)C)C(=O)C(C(N)=O)C(=O)[C@]3(O)C(=O)C1C2=O (some centres undefined),20,3,16,104,8,nt
CCOc1ccc(/C=N/Nc2nc(C)cs2)c(O)c1,nt,6,7,111,4,28*
O=C(O)c1ccccc1C=NN1CCCCCC1,nt,-9,12,94,6,nt
CNC(=O)CN(C)S(=O)(=O)c1ccc(F)cc1,11,-8,2,79*,2,2
CCOC(=O)C1(Cc2cccc(Cl)c2)CCCN(C(=O)c2ccc(C)nc2)C1 (centres undefined),2,4,10,67*,8,-10
CCCCCCCCOC(=O)c1ccc(N)cc1,32*,55*,5,101,8,-5
CC(C)(C)c1ccc(/C=N/Nc2cccc(C(=O)O)c2)cc1,12,2,14,98,10,30*
COc1ccc(CN(C(C)=O)c2cc(C)c([N+](=O)[O-])cc2OC)cc1OC,nt,nt,nt,99,nt,nt
Cc1ccc(S(=O)(=O)N(C)CC(=O)O/N=C(\N)c2cccc([N+](=O)[O-])c2)cc1,6,-7,4,nt,4,-1
Cc1cccc(NC(=O)c2ccc3c(c2)CCN3S(C)(=O)=O)c1,nt,3,17,103,1,-16
COc1ccc(NC(=O)CCN2CCN(S(=O)(=O)c3ccc(Cl)cc3)CC2)cc1,-6,6,-2,95,25*,1
Cc1cc(Cl)ccc1OCC(=O)Nc1ccccc1NS(=O)(=O)c1cccs1,33*,-3,11,94,24,0
C=C(C)COc1ccc2c(C)c(CCC(=O)NC3CC3)c(=O)oc2c1,6,-3,8,97,4,-3
SMILES,pPAFAH inh,PAFAH2 FP inh,PAFAH1B3 FP inh,Pemphigus Ab inh,PAFAH1B2 FP inh,PfM18AAP inh
CCOC(=O)c1nn(-c2ccccc2)c(=O)c2c(N)scc12,1,9,14,91,5,28
COc1ccc(-c2cc(C(=O)NCCc3ccccc3)no2)cc1OC,-1,-3,2,75*,2,6
COC(=O)C1CCN(C(=O)COC(=O)C2CCN(S(=O)(=O)c3ccc(C)c(C)c3)CC2)CC1,1,3,-3,101,0,nt
COc1ccc(/C=C/C(=O)OC(C)CN2CCCCC2)cc1 (centres undefined),2,5,5,96,5,1
C[C@H](CO)N1C[C@H](C)[C@@H](CN(C)Cc2ccccn2)Oc2ncc(-c3ccccc3)cc2C1=O,nt,nt,nt,114,nt,nt
CC(=O)Nc1ccc2c(=O)n(-c3ccccc3)sc2c1,nt,nt,nt,48*,nt,nt
COC/C=C/C1=CC2=CC(=O)C(C)(OC(=O)c3ccco3)C(=O)C2=CO1 (centres undefined),53*,nt,nt,nt,nt,nt
